# “And” between values parts separate entries of the source, which are not always exact repeats. Equal entries are not always repeated. The source made the active and inactive calls. Cut-off read from the data, not from the text of the source, unless noted: active = inhibition above about 80%; inactive = the rest.
# What was measured:
# [1] = sensitizers of A549 cells to miR-34 induction, primary screen, imaging, A549 dox-inducible miR-34, nuclei and caspase counts (AID 1347080;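 active = compounds whose cell count with miR-34 switched on is under 0.7 times the count with it off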); conditions: A549 miR-34 inducible, Hoechst nuclei count, 48 h
# [2] = survival rescue of mitochondrial mutant cells in low glucose, primary screen, MELAS cybrids, Rieske KO mouse fibroblasts, CellTiter-Glo (AID 1508586;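 active = mean z-score across replicates of 1.96 or higher in either the MELAS or the Rieske mutant cell line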;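 note: z relative to plate mean and SD of compound and empty wells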)
# [3] = viability rescue of complex I mutant cybrids, primary screen, cell-based, galactose medium, ATP luminescence (AID 1645843;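 active = z-score of at least 1.8 in each of two replicates, scored against plate mean and spread of sample wells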;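 note: positive z means more ATP and so rescue of galactose-driven cybrid death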); conditions: complex I mutant cybrid cells, 72 h, stronger effect = higher value
# [4] = LFS_MB_P medulloblastoma growth inhibition, cell-based, chromothripsis tumors, cisplatin or BGB combos (AID 1671449); conditions: LFS_MB_P medulloblastoma cells;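 note: cells exposed for 96 hours; 0% = vehicle DMSO and 100% = killing by high DMSO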
# [5] = HDN33 neuroblastoma growth inhibition, cell-based, chromothripsis tumors, cisplatin or BGB combos (AID 1671450); conditions: HDN33 neuroblastoma cells, stronger effect = higher value;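 note: cells exposed to compound for four days; 0% = vehicle DMSO and 100% = cell killing by high DMSO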
# [6] = ICB984 medulloblastoma cell growth inhibition, synergistic combos for chromothripsis tumors, cisplatin or BGB combos (AID 1671451; call rule not given here;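 note: cells exposed for 96 hours before readout; 0% = vehicle DMSO and 100% = killing by high DMSO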); conditions: ICB984 medulloblastoma cells, drug combinations, stronger effect = higher value
# [7] = LFS_MB_1R medulloblastoma cell growth inhibition, synergistic combos for chromothripsis tumors, cisplatin or BGB combos (AID 1671452); conditions: LFS_MB_1R medulloblastoma cells, stronger effect = higher value;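 note: cells exposed for 96 hours before readout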
# [8] = HTB85 osteosarcoma cell growth inhibition, synergistic combos for chromothripsis tumors, BGB or cisplatin IC20 combos (AID 1671453); conditions: HTB85 osteosarcoma cells, drug combinations, stronger effect = higher value;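 note: cells exposed for 96 hours before readout; 0% = vehicle DMSO and 100% = high DMSO killing control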
# [9] = CRL2098 osteosarcoma cell growth inhibition, synergistic combos for chromothripsis tumors, BGB or cisplatin IC20 combos (AID 1671454); conditions: CRL2098 osteosarcoma cells, drug combinations, stronger effect = higher value;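 note: cells exposed for 96 h before readout; 0% = vehicle DMSO and 100% = killing by high DMSO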
# [10] = HD-MB03 medulloblastoma cell growth inhibition, synergistic combos for chromothripsis tumors, BGB or cisplatin IC20 combos (AID 1671455; in the data active = inhibition above about 83%;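 note: 0% = vehicle DMSO and 100% = high DMSO as cytotoxic control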); conditions: HD-MB03 medulloblastoma cells, stronger effect = higher value
# [11] = UWB1.289 ovarian carcinoma cell growth inhibition, synergistic combos for chromothripsis tumors, BGB or cisplatin combos (AID 1671456); conditions: UWB1.289 ovarian carcinoma cells, stronger effect = higher value;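 note: cells exposed to compound for four days; 0% = vehicle DMSO and 100% = killing by high DMSO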
# [12] = LFS_MB_2R medulloblastoma cell growth inhibition, synergistic combos for chromothripsis tumors, cisplatin combos (AID 1671457); conditions: LFS_MB_2R medulloblastoma cells, stronger effect = higher value;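 note: cells exposed to compound for four days before readout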
# [13] = MDA-MB-436 breast carcinoma cell growth inhibition, synergistic combos for chromothripsis tumors, BGB or cisplatin combos (AID 1671458; call rule not given here;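 note: cells exposed for 96 hours; 0% = vehicle DMSO and 100% = killing by high DMSO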); conditions: MDA-MB-436 breast carcinoma growth inhibition, drug combinations, stronger effect = higher value
# [14] = UWB1.289_BRCA1 ovarian cancer growth, cell-based, BGB or cisplatin combinations (AID 1671459); conditions: UWB1.289 BRCA1 ovarian carcinoma, drug combinations, stronger effect = higher value
# [15] = human astrocyte viability loss, single and combined drugs, cytotoxicity control for chromothriptic childhood tumor combination screen, cell-based, BGB or cisplatin IC20 combos (AID 1671460); conditions: Human astrocytes, drug combinations, stronger effect = higher value;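 note: cells exposed to compounds for 96 hours before viability readout; 0% = vehicle and 100% = killing control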
# [16] = growth inhibition of BT084 medulloblastoma cells, cell-based, ICGC_MB145, cisplatin and BGB IC40 combos (AID 1671461); conditions: drug combinations, stronger effect = higher value;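 note: cells exposed to drugs for 96 hours; 0% = vehicle DMSO and 100% = high DMSO full killing control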
# [17] = growth inhibition of RCMB18 medulloblastoma cells, cell-based, cisplatin and BGB IC40 combos (AID 1671462); conditions: stronger effect = higher value;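 note: cells exposed to compound for four days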
# [18] = growth inhibition of CRL1545 osteosarcoma cells, cell-based, cisplatin and BGB IC20 combos (AID 1671464); conditions: stronger effect = higher value;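 note: cells exposed to compound for 96 hours before readout; 0% = vehicle DMSO and 100% = high DMSO killing control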
# [19] = stronger effect = lower value, cell number ratio, induced over uninduced
# [20] = measured here: relative caspase fold change +Dox/-Dox
# [21] = measured here: total cells with miR-34 induction, stronger effect = lower value
# [22] = measured here: total cells without miR-34 induction
# [23] = MELAS cybrid survival, CellTiter-Glo 48 h, stronger effect = higher value
# [24] = Rieske KO mouse fibroblast survival, CellTiter-Glo 72 h
# [25] = measured here: combination with BGB IC40, at 0.05 µM
# [26] = measured here: with BGB IC20 combination, at 0.5 µM
# [27] = measured here: with cisplatin IC20 combination, at 0.5 µM
# [28] = measured here: combination with cisplatin, at 0.5 µM
# [29] = measured here: combination with cisplatin, at 5 µM
smiles,measurement,setting,value
Cc1cn(C2C=CC(CO)O2)c(=O)[nH]c1=O (configuration not stated),fold change,[1]; [19],0.962 (inactive) and 0.935 (inactive)
same,fold change,[1]; [20],1.05 and 0.911
same,cell count,[1]; [21],8970 and 7330
same,cell count,[1]; [22],9320 and 7840
same,z-score,[2]; [23],-0.48 (inactive)
same,z-score,[2]; [24],0.518
same,z-score,[3],0.42 (inactive)
same,inhibition,"[4]; at 0.5 µM, stronger effect = higher value",-20.9% (inactive)
same,inhibition,"[4]; measured here: combination with BGB IC20, at 0.005 µM",-5.29%
same,inhibition,"[4]; measured here: combination with BGB IC40, at 0.005 µM",-35%
same,inhibition,[4]; [25],-15.2%
same,inhibition,"[4]; measured here: combination with cisplatin, at 0.5 µM, stronger effect = higher value",-28.2%
same,inhibition,"[4]; measured here: combination with cisplatin, at 5 µM, stronger effect = higher value",-24.4%
same,inhibition,"[5]; BGB combo, at 5 µM",-42.2%
same,inhibition,[5]; at 0.5 µM,-34.4% (inactive)
same,inhibition,"[5]; cisplatin combo, at 5 µM",-46.6%
same,inhibition,[5]; [26],-50.9%
same,inhibition,[5]; [27],-24.2%
same,inhibition,"[5]; single agent, at 5 µM",-41%
same,inhibition,"[6]; BGB IC20 combo, at 0.005 µM",-4.4%
same,inhibition,"[6]; BGB IC40 combo, at 0.005 µM",-46.7%
same,inhibition,"[6]; BGB IC40 combo, at 0.05 µM",-3.74%
same,inhibition,[6]; at 0.5 µM,-26.7% (inactive)
same,inhibition,"[6]; cisplatin combo, at 0.05 µM",-6.64%
same,inhibition,"[6]; cisplatin combo, at 0.5 µM",-35.4%
same,inhibition,"[6]; cisplatin combo, at 5 µM",-36.2%
same,inhibition,"[6]; measured here: 5 uM single agent, at 5 µM",-29.8%
same,inhibition,[7]; at 0.5 µM,-29.1% (inactive)
same,inhibition,[7]; [25],-18.5%
same,inhibition,[7]; [28],-42.3%
same,inhibition,[7]; [29],-74.7%
same,inhibition,[8]; at 0.5 µM,-32.3% (inactive)
same,inhibition,"[8]; measured here: with BGB IC20, at 0.5 µM",-52.5%
same,inhibition,"[8]; measured here: with BGB IC20, at 5 µM",-73.7%
same,inhibition,"[8]; measured here: with cisplatin IC20, at 0.5 µM",-25.1%
same,inhibition,"[8]; measured here: with cisplatin IC20, at 5 µM",-14.5%
same,inhibition,"[8]; single agent, at 5 µM",6.05%
same,inhibition,[9]; at 0.5 µM,-98.7% (inactive)
same,inhibition,"[9]; measured here: combination with BGB at IC20, at 0.5 µM",-91.8%
same,inhibition,"[9]; measured here: combination with cisplatin at IC20, at 0.5 µM",-105%
same,inhibition,[10]; at 0.5 µM,-18.8% (inactive)
same,inhibition,"[10]; measured here: combo with BGB at IC20, at 0.5 µM",-15.9%
same,inhibition,"[10]; measured here: combo with cisplatin at IC20, at 0.5 µM",-28%
same,inhibition,[11]; at 0.5 µM,-10.5% (inactive)
same,inhibition,"[11]; measured here: inhibition with BGB combination, at 0.05 µM",-4.7%
same,inhibition,"[11]; measured here: inhibition with cisplatin combination, at 0.05 µM",-16.8%
same,inhibition,[12]; at 0.5 µM,-12.5% (inactive)
same,inhibition,[12]; [28],-17.8%
same,inhibition,[12]; [29],-34.1%
same,inhibition,[13]; at 0.5 µM,-24% (inactive)
same,inhibition,"[13]; measured here: BGB combination, at 0.5 µM",-19.7%
same,inhibition,"[13]; measured here: BGB combination, at 5 µM",-23.5%
same,inhibition,"[13]; measured here: cisplatin combination, at 0.5 µM",-37.6%
same,inhibition,"[13]; measured here: cisplatin combination, at 5 µM",-21%
same,inhibition,"[14]; BGB combination, concentration series, at 5 µM",-25.5%
same,inhibition,[14]; at 0.5 µM,-15.9% (inactive)
same,inhibition,"[14]; cisplatin combination, concentration series, at 5 µM",-8.88%
same,inhibition,[15]; at 0.5 µM,-7.19% (inactive)
same,inhibition,"[15]; measured here: combo with BGB IC20, at 0.5 µM",-8.45%
same,inhibition,"[15]; measured here: combo with cisplatin IC20, at 0.5 µM",-23.8%
same,inhibition,[16]; at 0.5 µM,-17.7% (inactive)
same,inhibition,"[16]; cisplatin combination, at 0.5 µM",-7.07%
same,inhibition,"[16]; cisplatin combination, at 5 µM",-5.39%
same,inhibition,"[16]; measured here: BGB IC40 combination 0.05 uM, at 0.05 µM",-19.6%
same,inhibition,"[16]; single agent, at 5 µM",-14%
same,inhibition,[17]; at 0.5 µM,-28.5% (inactive)
same,inhibition,"[17]; cisplatin combo, at 5 µM",-44.1%
same,inhibition,"[17]; measured here: BGB IC40 combination, at 0.05 µM",-19.7%
same,inhibition,[17]; [28],-44.8%
same,inhibition,"[17]; single agent, at 5 µM",-28.1%
same,inhibition,[18]; at 0.5 µM,-40.6% (inactive)
same,inhibition,[18]; [26],-40.6%
same,inhibition,[18]; [27],-43.7%
same,inhibition,"[18]; single agent, at 0.05 µM",-24.2%
same,inhibition,"[18]; single agent, at 5 µM",-21.8%
Cn1c(=O)c(O)c(O)c2ccccc21,fold change,[1]; [19],0.815 (inactive)
same,fold change,[1]; [20],0.99
same,cell count,[1]; [21],4980
same,cell count,[1]; [22],6110
same,z-score,[2]; [23],-0.227 (inactive)
same,z-score,[2]; [24],-0.541
same,z-score,[3],-2.27 (inactive)
COc1ccccc1-c1cnn(CC(=O)Nc2cc(C)nn2C)c1,fold change,[1]; [19],0.86 (inactive)
same,fold change,[1]; [20],2.23
same,cell count,[1]; [21],7820
same,cell count,[1]; [22],9090
same,z-score,[2]; [23],0.116 (inactive)
same,z-score,[2]; [24],-1.22
same,z-score,[3],-0.56 (inactive)
Cn1nc(-c2cccnc2)c2[nH]c(-c3ccccc3OC(F)F)nc21,fold change,[1]; [19],0.875 (inactive)
same,fold change,[1]; [20],0.925
same,cell count,[1]; [21],6510
same,cell count,[1]; [22],7440
same,z-score,[2]; [23],-1.45 (inactive)
same,z-score,[2]; [24],0.404
same,z-score,[3],0.095 (inactive)
CC(NC(CCc1ccccc1)C(=O)O)C(=O)N1CCCC1C(=O)O (configuration not stated),fold change,[1]; [19],0.974 (inactive) and 0.933 (inactive)
same,fold change,[1]; [20],2.22 and 0.554
same,cell count,[1]; [21],9670 and 8080
same,cell count,[1]; [22],9920 and 8660
same,z-score,[2]; [23],0.277 (inactive)
same,z-score,[2]; [24],0.0621
same,z-score,[3],0.69 (inactive)
CCOc1ccc(C=C2NCCc3cc(OCC)c(OCC)cc32)cc1OCC,fold change,[1]; [19],0.846 (inactive)
same,fold change,[1]; [20],0.801
same,cell count,[1]; [21],4950
same,cell count,[1]; [22],5850
same,z-score,[2]; [23],-1.41 (inactive)
same,z-score,[2]; [24],-0.0245
same,z-score,[3],-2.65 (inactive)
Cc1ccc(NC(=O)c2ccc3nccnc3c2)cn1,fold change,[1]; [19],0.855 (inactive)
same,fold change,[1]; [20],1.41
same,cell count,[1]; [21],8560
same,cell count,[1]; [22],10000
same,z-score,[2]; [23],0.00943 (inactive)
same,z-score,[2]; [24],-0.47
same,z-score,[3],-0.48 (inactive)

# — PubChem BioAssay
